From PubChem BioAssay (Tox21) come the findings set out here.

Values joined by “and” are separate entries in the source; they are usually repeats but may differ in a detail not shown here. Equal entries are not always repeated. Values without a mark were called inactive. Records with an inconclusive call do not appear. Active and inactive are the calls of the source. Unless noted, calls follow the shape of the dose curve; as a rule, active = well fitted curve in the direction sought with a large enough effect in the repeat runs; inconclusive = weak or mixed curves; inactive = no such curve, though single readings can be large; an effect the other way counts as inactive or inconclusive.

Test [1] in a line: qHTS assay to identify small molecule agonists of the estrogen receptor alpha (ER-alpha) signaling pathway in the presence of an antagonist - cell viability counter screen (AID 1259386).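 Also: cells exposed to compounds for 22 h at 37 °C before the viability read; nearly all actives have a fitted effect of over 30% in size.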 Also: potency is read from the fitted curve at half-maximal effect. Summed up:
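VM7Luc4E2, stripped-serum pre-culture 5 d; 24hr plating; +ICI-182,780 10.0nM final; cpds 15 conc, 22hr, 37C/5% CO2; CellTiter-Fluor added at 21hr, fluorescence 1hr later.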

Test [2] is described as follows: qHTS assay to identify small molecule antagonists of the TGF-beta/Smad signaling pathway - cell viability counter screen (AID 1346824). Also: nearly all actives have a fitted effect of over 50% in size. In outline:
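Cytotoxicity counter-screen run in the same wells as the beta-lactamase Smad reporter read: CellTiter-Glo luminescence after 30 min at room temperature. HEK 293T SBE-bla cells had 5 hr compound exposure at 37 C with TGF-beta1 (0.25 ng/mL stock).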

Test [3] is described as follows: qHTS assay to identify small molecule agonists of the TGF-beta/Smad signaling pathway - cell viability counter screen (AID 1346829). Also: top concentration of the series differs between compounds; nearly all actives have a fitted effect of over 45% in size. In outline: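 Tox21 qHTS format: SBE-bla HEK 293T cells treated with DMSO-dissolved compounds for 5 hr; CellTiter-Glo luminescence after 30 min at room temperature.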
Test [4] can be described thus: qHTS assay to identify small molecule agonists of the TGF-beta/Smad signaling pathway (AID 1346859; active = well fitted activation curve with a large enough effect in the signal ratio in the repeat runs, not every such curve was filed as active; the % refers to the signal ratio; also: series mostly up to about 77 µM). Summed up:
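Smad-responsive beta-lactamase reporter cells (HEK 293T) received compounds from DMSO stocks after overnight attachment, were incubated 5 hr, then treated 2 hr with FRET substrate before dual-emission fluorescence measurement (405 nm excitation).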
(Quantitative high-throughput screening tests each substance at several concentrations.)

The target of test [5] is Thyrotropin-releasing hormone receptor (Homo sapiens) (UniProt P34981). Description: qHTS assay to identify small molecule antagonists of the thyrotropin-releasing hormone receptor (TRHR) signaling pathway (AID 1346877; active = well fitted inhibition curve with a large enough effect in the repeat runs, not every such curve was filed as active; also: series mostly up to about 51 µM). In outline:
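Intracellular calcium fluorescence, read kinetically every second over 3 min, reports TRH-evoked signalling in HEK293 cells carrying TRHR. Test compounds were added 5 min ahead of a 1 nM TRH challenge.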

The target is the same in test [6]. As to the kind of experiment: qHTS assay to identify small molecule agonists of the thyrotropin-releasing hormone receptor (TRHR) signaling pathway (AID 1346891; calls by dose curve;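 also: HEK293 cells expressing TRHR with calcium dye readout; series mostly up to about 58 µM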). In outline: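 Agonist-mode calcium mobilisation screen: TRHR-transfected HEK293 cells cultured overnight (18 h), dye-loaded for 2 h at 37 °C, exposed to compounds, and monitored by fluorescence for 3 min.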

Test [7] in a line: Human pregnane X receptor (PXR) small molecule agonists, qHTS cell viability counter screen (AID 1346977). Also: nearly all actives have a fitted effect of over 50% in size. Also: potency is read from the fitted curve at half-maximal effect. In outline: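 Measures live-cell protease fluorescence (CellTiter-Fluor) in PXR-Luc HepG2 cells treated 24hr with compounds at 37C. Cells had 5hr to attach before pin transfer of DMSO solutions.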
Test [8] can be described thus: Caspase-3/7 induction in HepG2 cells by small molecules, qHTS assay (AID 1346978). Also: nearly all actives have a fitted effect of over 15% in size. Also: potency is read from the fitted curve at half-maximal effect. Summed up: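 Caspase-3/7 induction was measured by Caspase-Glo 3/7 luminescence (30 min, room temperature) after a 17 hr compound exposure of wild-type HepG2 cells seeded at 2,000 per well and pre-incubated 5 hr.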
Test [9] can be described thus: Caspase-3/7 induction in CHO-K1 cells by small molecules, qHTS cell viability counter screen (AID 1346979). Also: nearly all actives have a fitted effect of over 35% in size. Also: potency is read from the fitted curve at half-maximal effect. Summed up:
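In the same wells as the caspase read, viability of compound-treated wild-type CHO-K1 cells was assessed using CellTiter-Fluor, added after 16hr at 37C and measured by fluorescence following 1hr further incubation.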

A short description of test [10]: Caspase-3/7 induction in CHO-K1 cells by small molecules, qHTS assay (AID 1346980). Also: nearly all actives have a fitted effect of over 15% in size. In outline: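 Luminescent Caspase-Glo 3/7 read (30min, room temperature) quantified apoptosis induction. Cells were wild-type CHO-K1, treated with compound for 17hr at 37 C and 5% CO2.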
A short description of test [11]: Caspase-3/7 induction in HepG2 cells by small molecules, qHTS cell viability counter screen (AID 1346981). Also: nearly all actives have a fitted effect of over 30% in size. Also: potency is read from the fitted curve at half-maximal effect. In outline:
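HepG2, WT, 2,000 cells/well; 5 hr pre-incubation 37 C/5% CO2; compound pin-transferred from DMSO; 16 hr exposure; CellTiter-Fluor, 1 hr; fluorescence read.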

In test [12] the target is Nuclear receptor subfamily 1 group I member 2 (Homo sapiens) (UniProt O75469). As to the kind of experiment: Human pregnane X receptor (PXR) small molecule agonists, qHTS assay (AID 1346982). Also: nearly all actives have a fitted effect of over 35% in size. Also: potency is read from the fitted curve at half-maximal effect. Summed up: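 Luciferase signal from ONE-Glo (30 min, room temperature) measured activation of hPXR-driven CYP3A4 reporter expression in PXR-Luc HepG2 cells treated with compounds for 24 hr at 37 C.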
Sequence of Nuclear receptor subfamily 1 group I member 2 (Homo sapiens) (O75469 whole entry, looked up): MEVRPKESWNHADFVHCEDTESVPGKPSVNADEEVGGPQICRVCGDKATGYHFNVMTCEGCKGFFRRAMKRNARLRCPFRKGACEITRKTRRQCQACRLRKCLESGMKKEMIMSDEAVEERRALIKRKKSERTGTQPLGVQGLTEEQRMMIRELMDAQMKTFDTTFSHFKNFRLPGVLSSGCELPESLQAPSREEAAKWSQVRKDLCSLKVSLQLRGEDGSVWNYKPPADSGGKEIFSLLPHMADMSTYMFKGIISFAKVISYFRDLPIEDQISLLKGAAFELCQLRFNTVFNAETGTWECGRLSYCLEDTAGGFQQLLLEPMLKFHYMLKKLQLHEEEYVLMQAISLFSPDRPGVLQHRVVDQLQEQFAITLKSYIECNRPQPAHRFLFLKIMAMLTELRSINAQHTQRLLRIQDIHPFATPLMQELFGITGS

In test [13] the target is Cytochrome P450 2D6 (Homo sapiens) (UniProt P10635). Description: Cytochrome P450 Family 2 Subfamily D Member 6 (CYP2D6) small molecule antagonists: luciferase reporter qHTS assay (AID 1671196). Also: nearly all actives have a fitted effect of over 50% in size. Also: potency is read from the fitted curve at half-maximal effect. Summed up:
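Read-out is luminescence from luciferin formed by CYP2D6 turnover of a proluciferin substrate, recorded as relative luminescence units. Reactions ran 1 h at room temperature after NADPH regeneration solution was added.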
For orientation: In a reporter assay the amount or activity of a reporter protein is the signal.

A short description of test [14]: qHTS assay to identify small molecule antagonists of the progesterone receptor (PR) signaling pathway - cell viability counter screen (AID 1346798). Also: series mostly up to about 92 µM; nearly all actives have a fitted effect of over 50% in size. Summed up: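 Same-well multiplex: after 16 hr at 37C with compound and R5020 stimulation, HEK293T cells carrying a UAS-bla reporter received LiveBLAzer substrate (2 hr RT), then CellTiter-Glo (30 min RT) for luminescent viability.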

A short description of test [15]: qHTS assay to identify small molecule agonists of the progesterone receptor (PR) signaling pathway - cell viability counter screen (AID 1346799; calls by dose curve; also: nearly all actives have a fitted effect of over 45% in size; also: potency is read from the fitted curve at half-maximal effect). In outline:
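Counter screen for cytotoxicity: compound-treated PR-UAS-bla HEK293T cells (16 hr, 37C, 5% CO2) were assayed with CellTiter-Glo, luminescence measured after 30 min at room temperature.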

For test [16], the target named is Nuclear receptor subfamily 1 group I member 2 (Rattus norvegicus) (UniProt Q9R1A7). Description: Rat pregnane X receptor (rPXR) activation by small molecules, qHTS assay (AID 1346983). Also: nearly all actives have a fitted effect of over 20% in size. To be noted: rPXR luciferase reporter cells, One-Glo luminescence, 24 h; max activation: stronger effect = higher value. In outline: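 Luminescent readout (One-Glo luciferase, 30 min room temperature) followed 24 hr compound treatment at 37 C of rPXR cells plated 2,000 per well and preincubated 5hr; qHTS format with compounds delivered in DMSO.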
Sequence of Nuclear receptor subfamily 1 group I member 2 (Rattus norvegicus) (Q9R1A7 whole entry, looked up): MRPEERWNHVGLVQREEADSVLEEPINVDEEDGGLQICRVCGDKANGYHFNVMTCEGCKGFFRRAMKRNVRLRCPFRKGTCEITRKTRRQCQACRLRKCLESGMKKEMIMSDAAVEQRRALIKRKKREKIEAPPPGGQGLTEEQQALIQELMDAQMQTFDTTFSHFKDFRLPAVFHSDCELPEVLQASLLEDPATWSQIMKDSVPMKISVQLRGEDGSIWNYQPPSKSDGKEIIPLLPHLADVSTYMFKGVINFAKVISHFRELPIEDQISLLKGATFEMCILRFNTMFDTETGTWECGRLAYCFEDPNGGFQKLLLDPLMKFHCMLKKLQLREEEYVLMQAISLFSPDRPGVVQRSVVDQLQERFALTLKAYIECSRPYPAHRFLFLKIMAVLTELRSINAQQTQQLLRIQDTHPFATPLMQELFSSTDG

In test [17] the target is Nuclear receptor subfamily 1 group I member 2 (Homo sapiens) (UniProt O75469). As to the kind of experiment: CYP3A4 induction through human pregnane X receptor (PXR) by small molecules, qHTS assay (AID 1346984). Also: nearly all actives have a fitted effect of over 40% in size. In outline: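 Luminescence readout: luciferase signal after One-Glo (30 min, room temperature), following 3 h at 37C with 3uM final Luciferin-IPA P450 substrate. Cells were DPX-2 (HepG2, PXR/CYP3A4-luc co-transfected) dosed for 24 h.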

Test [18] has the same target. Description: Human pregnane X receptor (PXR) activation by small molecules, qHTS assay (AID 1346985). Also: nearly all actives have a fitted effect of over 40% in size. Summed up: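 DPX-2 cells (HepG2 co-transfected with a PXR response element and a CYP3A4-promoter luciferase construct) were seeded at 2,000 per well, rested 5 hr at 37C, then exposed to DMSO-dissolved compounds for 24 hr. Activation was read as luciferase luminescence.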

The target in test [19] is Progesterone receptor (Homo sapiens) (UniProt P06401). As to the kind of experiment: qHTS assay to identify small molecule agonists of the progesterone receptor (PR) signaling pathway (AID 1346784; calls by dose curve; also: nearly all actives have a fitted effect of over 30% in size). In outline:
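Agonist mode, quantitative HTS format in a HEK 293T line expressing a UAS-controlled beta-lactamase reporter; 16 hr compound exposure at 37C in 2% charcoal-stripped FBS, then LiveBLAzer B/G FRET fluorescence.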

Test [20] shares this target. Description: qHTS assay to identify small molecule antagonists of the progesterone receptor (PR) signaling pathway (AID 1346795; active = well fitted inhibition curve with a large enough effect in the signal ratio in the repeat runs, not every such curve was filed as active; the % refers to the signal ratio; also: potency is read from the fitted curve at half-maximal effect). In outline: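 HEK293T PR-UAS-bla reporter cells in charcoal-stripped serum (2%) received compound after a 6 hr settling period, followed by R5020 agonist at 1 nM final; 16 hr incubation preceded the FRET substrate step and fluorescence measurement.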
% is scaled to controls: 0 for no effect and ±100 for the full control effect.

Sequence of Progesterone receptor (Homo sapiens) (P06401 whole entry, looked up): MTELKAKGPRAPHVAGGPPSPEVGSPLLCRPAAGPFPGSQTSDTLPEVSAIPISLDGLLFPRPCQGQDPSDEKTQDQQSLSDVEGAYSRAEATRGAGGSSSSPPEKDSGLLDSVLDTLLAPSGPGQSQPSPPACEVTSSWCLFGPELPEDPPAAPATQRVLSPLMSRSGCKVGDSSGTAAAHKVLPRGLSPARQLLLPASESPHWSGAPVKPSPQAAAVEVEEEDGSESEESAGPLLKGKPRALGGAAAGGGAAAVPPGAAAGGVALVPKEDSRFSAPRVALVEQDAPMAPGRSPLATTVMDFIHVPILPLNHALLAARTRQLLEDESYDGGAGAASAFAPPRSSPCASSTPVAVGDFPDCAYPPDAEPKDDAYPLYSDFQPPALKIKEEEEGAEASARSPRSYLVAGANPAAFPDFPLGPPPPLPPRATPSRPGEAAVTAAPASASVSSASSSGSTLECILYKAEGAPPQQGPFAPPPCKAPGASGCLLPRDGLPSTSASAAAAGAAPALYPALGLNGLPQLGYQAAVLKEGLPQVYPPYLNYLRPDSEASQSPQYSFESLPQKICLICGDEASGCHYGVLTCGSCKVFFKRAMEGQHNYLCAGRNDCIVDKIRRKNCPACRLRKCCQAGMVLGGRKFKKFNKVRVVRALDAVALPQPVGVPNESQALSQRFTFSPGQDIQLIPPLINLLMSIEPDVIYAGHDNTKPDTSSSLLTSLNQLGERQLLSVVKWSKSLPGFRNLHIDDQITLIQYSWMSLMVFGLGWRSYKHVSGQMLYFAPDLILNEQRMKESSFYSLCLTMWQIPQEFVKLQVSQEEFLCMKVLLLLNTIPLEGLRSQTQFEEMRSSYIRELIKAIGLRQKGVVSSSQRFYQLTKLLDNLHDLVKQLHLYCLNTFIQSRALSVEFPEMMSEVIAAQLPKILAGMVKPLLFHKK
Sequence of Cytochrome P450 2D6 (Homo sapiens) (P10635 whole entry, looked up): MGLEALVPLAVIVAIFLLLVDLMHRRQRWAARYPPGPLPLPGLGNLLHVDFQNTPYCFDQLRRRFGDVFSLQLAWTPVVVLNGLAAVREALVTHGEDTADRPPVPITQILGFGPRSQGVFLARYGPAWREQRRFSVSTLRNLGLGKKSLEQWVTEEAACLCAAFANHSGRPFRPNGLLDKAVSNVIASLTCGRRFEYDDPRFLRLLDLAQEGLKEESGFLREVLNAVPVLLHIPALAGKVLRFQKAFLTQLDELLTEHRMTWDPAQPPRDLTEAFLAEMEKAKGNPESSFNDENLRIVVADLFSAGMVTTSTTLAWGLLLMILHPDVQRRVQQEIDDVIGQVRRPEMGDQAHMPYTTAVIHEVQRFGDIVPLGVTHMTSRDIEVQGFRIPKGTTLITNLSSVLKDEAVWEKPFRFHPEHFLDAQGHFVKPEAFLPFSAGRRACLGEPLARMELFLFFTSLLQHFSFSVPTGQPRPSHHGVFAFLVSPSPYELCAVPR
Sequence of Thyrotropin-releasing hormone receptor (Homo sapiens) (P34981 whole entry, looked up): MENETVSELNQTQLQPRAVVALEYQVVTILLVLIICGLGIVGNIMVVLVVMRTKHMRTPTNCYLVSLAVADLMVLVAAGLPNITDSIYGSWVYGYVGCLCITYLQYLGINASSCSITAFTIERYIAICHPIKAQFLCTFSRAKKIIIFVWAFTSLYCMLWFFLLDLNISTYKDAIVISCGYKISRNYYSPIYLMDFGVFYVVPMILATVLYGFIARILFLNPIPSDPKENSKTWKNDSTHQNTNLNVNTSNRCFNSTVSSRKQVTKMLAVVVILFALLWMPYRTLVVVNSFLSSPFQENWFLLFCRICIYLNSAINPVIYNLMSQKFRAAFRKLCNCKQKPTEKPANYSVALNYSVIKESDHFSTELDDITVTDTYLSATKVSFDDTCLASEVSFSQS

`Oc1cc2c(cc1O)[C@H]1c3ccc(O)c(O)c3OC[C@@]1(O)C2`: the Potency in test [1] was 27.6 µM (active); in test [7], 27.6 µM (active); in test [9] it was 27.6 µM (active); in test [11], 55.1 µM (active); in test [13] it was 36 µM (active). Further, the Potency entry in test [2], in test [3], in test [4], in [6], in test [8] and in [10] was “inactive” throughout. The Potency result in test [12] was “inactive”. In addition, the result in test [5] was inactive.
Turning to `C=CC(=O)OCC1CC2CC1C1CCC(COC(=O)C=C)C21` (stereo not given), the Potency result in test [1], in test [14], in [15], in [2], in test [3] and in test [4] was “inactive” each time. The Potency result in [6], in test [7], in test [8] and in [11] was “inactive” in each case. Moreover, the outcome in test [5] was inactive. For the same compound, in [9], the Potency is 48.6 µM (active).
As for `C[C@H]1c2cccc(O)c2C(O)=C2C(=O)[C@]3(O)C(O)=C(C(N)=O)C(=O)[C@@H](N(C)C)[C@@H]3[C@@H](O)[C@@H]21`, the Potency entry in test [1], in test [14], in test [15], in test [2], in test [3] and in [6] was “inactive” each time. Moreover, the Potency result in test [7], in test [8], in test [10], in [11], in test [12] and in test [17] was “inactive” in each case. For the same compound, the Potency result in test [18] and in [13] was “inactive” each time. The call in test [5] was inactive. For the same compound, the max activation in [16] was -4.08%.
In the case of `CC(C)(O)c1ccc(CNC(=O)c2cccnc2Oc2ccc3nonc3c2)cc1`, the Potency result in test [19], in test [20], in [14], in test [15], in test [2] and in [3] was “inactive” each time. Further, the Potency result in test [4], in test [6], in [7], in test [8] and in test [10] was “inactive” each time. Moreover, in test [5], the result was inactive.
As to `CO/N=C(/C(=O)N[C@@H]1C(=O)N2C(C(=O)O)=C(COC(N)=O)CS[C@H]12)c1ccco1`, the Potency result in [1], in test [14], in test [15], in test [2], in test [3] and in [4] was “inactive” throughout. In addition, the Potency result in test [6], in test [7], in test [8], in test [9], in [10] and in test [11] was “inactive” each time. Moreover, the Potency entry in [13] is “inactive”. The compound was classed as inactive in test [5].
Take `CC(=O)Oc1ccc([N+](=O)[O-])cc1CCl`: the Potency entry in test [19], in test [20], in test [14], in test [15], in [2] and in [3] was “inactive” throughout. The Potency entry in test [4], in test [6], in test [8], in [10], in [12] and in test [13] was “inactive” in each case. In addition, the call in [5] was inactive. Moreover, the Potency was 48.6 µM (active) in test [7], 30.6 µM (active) in [9] and 27.3 µM (active) in test [11].
For `C=CC(C)(CCC=C(C)C)OC(=O)CC(C)C` (stereo not given), the Potency result in [1], in [14], in test [15], in test [2], in [3] and in test [4] was “inactive” in each case. In addition, the Potency entry in [6], in test [7], in test [8], in [9], in [10] and in [11] was “inactive” throughout. Also, in test [12], the Potency entry is “inactive”. The compound was classed as inactive in test [5].
For `C[C@]12CC[C@@H]3c4ccc(O)cc4CC[C@H]3[C@@H]1CC[C@@H]2OC(=O)CCC1CCCC1`, the Potency result in [19], in test [2], in test [3], in [4], in test [6] and in test [7] was “inactive” each time. Also, the Potency entry in [11], in [17] and in test [13] was “inactive” in each case. The Potency in test [20] is 0.386 µM (active); in test [8], 61.1 µM (active); in test [12], 21.7 µM (active) and 23.7 µM (active). For the same compound, the compound was called inactive in test [5].
Take `Cc1cccc(O)c1N`: the Potency result in test [19], in [14], in [2], in test [3], in test [4] and in test [6] was “inactive” each time. The Potency entry in [7], in [8], in test [10], in [11] and in test [12] was “inactive” in each case. The Potency in test [20] is 30.9 µM (active); in [9], 61.8 µM (active); in [13] it was 45.3 µM (active). For the same compound, the call in test [5] was inactive.
On to `CCCCCCCCCCCCCCN(CCO)CCO`, for which the Potency in test [15] is 34.4 µM (active); in test [7] it was 61.1 µM (active); in test [8], 30.6 µM (active); in test [9], 27.3 µM (active); in test [11] it was 68.6 µM (active); in test [13], 7.96 µM (active). For the same compound, the Potency result in test [4], in test [6] and in test [10] was “inactive” throughout. The call in test [5] was inactive.
